# Reference: PubChem BioAssay (NCI)
# This is part of a sample that, as a whole, favours compounds with a hit. Of some 79,000 tested, about 15% had one in any assay. Unmarked numbers belong to inactive results. Activity calls are given as the source filed them. No stated cut-off is given here; in the data, active means growth inhibition above about 70%; inactive means the rest.
# What was measured:
# [1] = NCI Yeast Anticancer Drug Screen. Data for the rad52 strain (AID 147);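 further: 0% = growth of vehicle-treated control cultures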; details: S. cerevisiae rad52 mutant growth inhibition, hits give high values
# Method in brief: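 Here a repair-compromised yeast strain receives each compound; its growth is then quantified and normalised to vehicle-only controls.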
# [2] = NCI Yeast Anticancer Drug Screen. Data for the wt1 strain (AID 149);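 further: 0% = growth of vehicle-treated wt1 cultures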; details: S. cerevisiae wt1 strain (SPY 50644) growth inhibition, hits give high values
# Method in brief: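 wt1 strain grown with compound or vehicle; inhibition taken from the growth difference.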
# [3] = NCI Yeast Anticancer Drug Screen. Data for the mgt1 strain (AID 153); details: S. cerevisiae mgt1 mutant growth inhibition, hits give high values
# Method in brief: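 Measured: inhibition of mgt1 yeast growth by compound, normalized to vehicle-treated cultures.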
# [4] = NCI Yeast Anticancer Drug Screen. Data for the rad50 strain (AID 155);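 further: 0% = growth of vehicle-only cultures of the same strain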; details: S. cerevisiae rad50 strain growth inhibition, hits give high values
# Method in brief: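 DNA repair mutant yeast, compound exposure, growth read-out; inhibition is taken relative to vehicle.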
# [5] = NCI Yeast Anticancer Drug Screen. Data for the mec2-1 strain (AID 157); details: S. cerevisiae mec2-1 strain, hits give high values
# Method in brief: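 Using mec2-1 yeast: add compound, measure growth, express inhibition versus vehicle-treated cultures.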
# [6] = NCI Yeast Anticancer Drug Screen. Data for the rad14 strain (AID 159);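 further: 0% = growth of vehicle-treated control cultures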; details: S. cerevisiae rad14 strain growth inhibition, hits give high values
# Method in brief: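 DNA repair-defective yeast, compound-exposed; % growth inhibition derived by comparison with vehicle-treated controls.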
# [7] = NCI Yeast Anticancer Drug Screen. Data for the sgs1 mgt1 strain (AID 161);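 further: 0% = growth of cultures given vehicle only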; details: S. cerevisiae sgs1 mgt1 strain, hits give high values
# Method in brief: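 Growth of a repair-deficient yeast mutant was monitored after compound treatment and expressed as inhibition relative to vehicle-treated cultures.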
# [8] = NCI Yeast Anticancer Drug Screen. Data for the CLN2oe strain (AID 163);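 further: 0% = growth of vehicle-only control cultures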; details: S. cerevisiae CLN2oe strain, hits give high values
# Method in brief: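 Whole-cell yeast growth assay. A strain engineered for altered cell-cycle control received compound, and inhibition relative to vehicle-treated cultures was recorded.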
# [9] = NCI Yeast Anticancer Drug Screen. Data for the cln2 rad14 strain (AID 165);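 further: 0% = growth equal to vehicle treated cultures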; details: S. cerevisiae cln2 rad14 strain, hits give high values
# Method in brief: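 Yeast strain cln2 rad14, bearing defects in cell cycle control and DNA repair, serves as the test system; values reflect growth inhibition compared with vehicle.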
# [10] = NCI Yeast Anticancer Drug Screen. Data for the bub3 strain (AID 167); details: S. cerevisiae bub3 mutant strain, hits give high values
# Method in brief: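 In this screen, a yeast mutant lacking normal mitotic checkpoint function is challenged with compound. Relative growth versus vehicle gives the inhibition value.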
# [11] = NCI Yeast Anticancer Drug Screen. Data for the wt2 strain (AID 169);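 further: 0% = growth of vehicle-treated yeast cultures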; details: S. cerevisiae wt2 strain growth inhibition, hits give high values
# Method in brief: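 Treated yeast vs. vehicle-treated yeast: growth inhibition determined.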
# [12] = NCI Yeast Anticancer Drug Screen. Data for the mlh1 strain (AID 171);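 further: 0% = growth of vehicle-treated control cultures of the same strain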; details: S. cerevisiae mlh1 strain growth inhibition, hits give high values
# Method in brief: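 A yeast strain with a defined genetic lesion serves as the test organism. Cultures receive compound or vehicle, and growth is measured.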
# [13] = NCI Yeast Anticancer Drug Screen. Data for the sgs1 strain (AID 173);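 further: 0% = growth of vehicle-only control cultures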; details: S. cerevisiae sgs1 mutant, hits give high values
# Method in brief: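 A genetically defined yeast mutant is incubated with the test compound, and its growth is compared to that of the same strain given vehicle.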
# [14] = NCI Yeast Anticancer Drug Screen. Data for the mlh1 rad18 strain (AID 175); details: S. cerevisiae mlh1 rad18 strain growth inhibition, hits give high values
# Method in brief: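 Steps: expose repair-defective yeast to compound; measure growth; express inhibition against vehicle-treated controls.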
# [15] = NCI Yeast Anticancer Drug Screen. Data for the rad18 strain (AID 177); details: S. cerevisiae rad18 mutant growth inhibition, hits give high values
# Method in brief: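 Measured value is growth inhibition of a yeast strain bearing a DNA repair alteration, referenced to vehicle-treated cells.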
# [16] = at 5.0 µM (retest, dose inferred, filed as 0.5)
# [17] = at 50.0 µM (retest, dose inferred, filed as 5.0)
compound,measurement,setting,value
O=[N+]([O-])c1ccc(N/N=C/Cc2ccccc2)c([N+](=O)[O-])c1,growth inhibition,[1]; at 1.2 µM,-3%
same,growth inhibition,[1]; at 3.7 µM,-4%
same,growth inhibition,[1]; at 11.0 µM,-2%
same,growth inhibition,[1]; at 33.0 µM,2%
same,growth inhibition,[1]; at 100.0 µM,2%
same,growth inhibition,[2]; at 1.2 µM,-1%
same,growth inhibition,[2]; at 3.7 µM,-2%
same,growth inhibition,[2]; at 11.0 µM,-3%
same,growth inhibition,[2]; at 33.0 µM,-6%
same,growth inhibition,[2]; at 100.0 µM,-12%
same,growth inhibition,[3]; at 1.2 µM,-2%
same,growth inhibition,[3]; at 3.7 µM,1%
same,growth inhibition,[3]; at 11.0 µM,-1%
same,growth inhibition,[3]; at 33.0 µM,-2%
same,growth inhibition,[3]; at 100.0 µM,13%
same,growth inhibition,[4]; at 1.2 µM,0%
same,growth inhibition,[4]; at 3.7 µM,-2%
same,growth inhibition,[4]; [16],5%
same,growth inhibition,[4]; at 11.0 µM,4%
same,growth inhibition,[4]; at 33.0 µM,8%
same,growth inhibition,[4]; [17],20%
same,growth inhibition,[4]; at 50.0 µM,-3.75%
same,growth inhibition,[4]; at 100.0 µM,-2%
same,growth inhibition,[5]; at 1.2 µM,-4%
same,growth inhibition,[5]; at 3.7 µM,-1%
same,growth inhibition,[5]; [16],1%
same,growth inhibition,[5]; at 11.0 µM,2%
same,growth inhibition,[5]; at 33.0 µM,6%
same,growth inhibition,[5]; [17],12%
same,growth inhibition,[5]; at 50.0 µM,30.8%
same,growth inhibition,[5]; at 100.0 µM,4%
same,growth inhibition,[6]; at 1.2 µM,-5%
same,growth inhibition,[6]; at 3.7 µM,-2%
same,growth inhibition,[6]; at 11.0 µM,2%
same,growth inhibition,[6]; at 33.0 µM,7%
same,growth inhibition,[6]; at 100.0 µM,3%
same,growth inhibition,[7]; [16],3%
same,growth inhibition,[7]; [17],45%
same,growth inhibition,[7]; at 50.0 µM,25%
same,growth inhibition,[8]; at 1.2 µM,-3%
same,growth inhibition,[8]; at 3.7 µM,1%
same,growth inhibition,[8]; at 11.0 µM,4%
same,growth inhibition,[8]; at 33.0 µM,0%
same,growth inhibition,[8]; at 100.0 µM,-1%
same,growth inhibition,[9]; [16],7%
same,growth inhibition,[9]; [17],-3%
same,growth inhibition,[9]; at 50.0 µM,-7.05%
same,growth inhibition,[10]; at 1.2 µM,2%
same,growth inhibition,[10]; at 3.7 µM,2%
same,growth inhibition,[10]; [16],9%
same,growth inhibition,[10]; at 11.0 µM,12%
same,growth inhibition,[10]; at 33.0 µM,27%
same,growth inhibition,[10]; [17],74% (active)
same,growth inhibition,[10]; at 50.0 µM,67.2%
same,growth inhibition,[10]; at 100.0 µM,39%
same,growth inhibition,[11]; at 1.2 µM,4%
same,growth inhibition,[11]; at 3.7 µM,5%
same,growth inhibition,[11]; at 11.0 µM,5%
same,growth inhibition,[11]; at 33.0 µM,6%
same,growth inhibition,[11]; at 100.0 µM,5%
same,growth inhibition,[12]; at 1.2 µM,-4%
same,growth inhibition,[12]; at 3.7 µM,-5%
same,growth inhibition,[12]; at 11.0 µM,0%
same,growth inhibition,[12]; at 33.0 µM,6%
same,growth inhibition,[12]; at 100.0 µM,11%
same,growth inhibition,[13]; at 1.2 µM,-4%
same,growth inhibition,[13]; at 3.7 µM,-1%
same,growth inhibition,[13]; at 11.0 µM,2%
same,growth inhibition,[13]; at 33.0 µM,9%
same,growth inhibition,[13]; at 100.0 µM,22%
same,growth inhibition,[14]; [16],1%
same,growth inhibition,[14]; [17],29%
same,growth inhibition,[14]; at 50.0 µM,12.1%
same,growth inhibition,[15]; at 1.2 µM,-2%
same,growth inhibition,[15]; at 3.7 µM,3%
same,growth inhibition,[15]; at 11.0 µM,11%
same,growth inhibition,[15]; at 33.0 µM,17%
same,growth inhibition,[15]; at 100.0 µM,21%
